Screening results deposited in PubChem by National Center for Advancing Translational Sciences (NCATS).
Compounds with a hit are over-represented: about 2.4% of the library has one in this group of screens.
FEN1 inh-1: qHTS Assay for the Inhibitors of Human Flap endonuclease 1 (FEN1); P39748; Recombinant FEN1 flap cleavage, fluorescence, 15 min; Potency, µM (titrated, usually from 114 µM), inactives show at the top dose activity change, negative = inhibition, actives largely listed as inhibitors; 390,000 compounds, 0.35% hits; note: % is set by controls: 0 for no effect and ±100 for the full control effect; nearly all actives have a fitted effect of over 65% in size
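Enzyme 10 nM, 15 min RT preincubation with compound; start with substrate 50 nM final; reads at 0 and 15 min; qHTS titration, four-parameter Hill fit.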
Pol kappa inh: qHTS for Inhibitors of Polymerase Kappa | DNA polymerase kappa (Homo sapiens), Q9UBT6 | purified Pol kappa, fluorescent DNA synthesis assay, 10 min | Potency, µM (doses to about 107 µM), without a hit: at the highest dose activity, negative = inhibition, actives largely listed as inhibitors | 400,000 compounds, 0.53% hits | AID 588579, 2011; note: % is set by controls: 0 for no effect and ±100 for the full control effect
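Here, compound and 10 nM enzyme are combined for 15 min at room temperature; adding 50 nM substrate (final) starts DNA synthesis, tracked by fluorescence at 0 and 10 min against buffer-only wells.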
WRN helicase inh: qHTS for Inhibitors of WRN Helicase; WRN helicase unwinding, fluorescent forked duplex, kinetic; Bifunctional 3'-5' exonuclease/ATP-dependent helicase WRN (Homo sapiens), Q14191; Potency, µM (highest dose often 114 µM), without a hit: at the highest dose activity change, negative = inhibition, most hits filed as inhibitors; 360,000 compounds, 0.46% hits; note: % is set by controls: 0 for no effect and ±100 for the full control effect; nearly all actives have a fitted effect of over 55% in size
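Primary qHTS, 1536-well format. 20 nM WRN + compound, 15 min RT; start with 100 nM forked fluorophore/quencher duplex, 2 mM ATP (final); kinetic read ex 525/em 598 nm.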
POLH inh: qHTS for Inhibitors of Polymerase Eta. DNA polymerase eta (Homo sapiens), Q9Y253. recombinant Pol eta, fluorescent DNA replication assay. Potency, µM (titrated, usually from 114 µM), for inactives: at the top dose activity change, negative = inhibition, hits mostly inhibitors. 390,000 compounds, 1.2% hits; note: % is set by controls: 0 for no effect and ±100 for the full control effect
Target sequence (Q9Y253 whole entry, looked up): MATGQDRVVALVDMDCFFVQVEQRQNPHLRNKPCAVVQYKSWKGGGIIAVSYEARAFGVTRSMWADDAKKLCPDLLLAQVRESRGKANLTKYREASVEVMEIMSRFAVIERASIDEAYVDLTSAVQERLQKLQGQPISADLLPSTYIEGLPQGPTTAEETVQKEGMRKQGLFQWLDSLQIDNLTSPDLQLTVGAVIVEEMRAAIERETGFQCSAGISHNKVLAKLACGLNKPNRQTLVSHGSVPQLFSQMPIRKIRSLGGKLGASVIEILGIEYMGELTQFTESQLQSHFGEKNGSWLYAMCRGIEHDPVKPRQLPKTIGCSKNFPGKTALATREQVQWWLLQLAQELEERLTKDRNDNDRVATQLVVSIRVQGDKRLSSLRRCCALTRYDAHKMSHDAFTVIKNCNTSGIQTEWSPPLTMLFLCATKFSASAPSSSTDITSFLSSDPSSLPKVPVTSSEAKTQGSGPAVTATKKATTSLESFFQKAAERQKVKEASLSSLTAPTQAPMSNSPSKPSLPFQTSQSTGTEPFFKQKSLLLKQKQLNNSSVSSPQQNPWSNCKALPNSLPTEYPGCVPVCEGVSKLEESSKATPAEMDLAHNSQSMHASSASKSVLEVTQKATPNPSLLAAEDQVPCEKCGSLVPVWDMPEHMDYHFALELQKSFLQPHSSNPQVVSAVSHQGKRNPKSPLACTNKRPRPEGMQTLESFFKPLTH
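Pol eta (10 nM) was preincubated with compounds for 15 min at room temperature, after which fluorescent replication substrate (50 nM final) was added to start the reaction. Fluorescence was read kinetically at 0 and 10 min.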
Pol iota inh: qHTS for Inhibitors of Polymerase Iota. 390,000 compounds, 1% hits. Pol iota fluorescent replication assay, 10 min. DNA polymerase iota (Homo sapiens), Q9UNA4. AID 588590, 2011. Potency, µM (top dose mostly 115 µM), without a hit: at the top dose activity, negative = inhibition, most hits filed as inhibitors
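Pol iota at 10 nM preincubated 15 min with compounds at room temperature; reaction started with fluorescent substrate, 50 nM final. Fluorescence read kinetically at 0 and 10 min; buffer-only wells as negative control.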
POLB inh: qHTS Assay for Inhibitors of DNA Polymerase Beta; P06746; Pol beta primer extension/strand displacement, fluorescence kinetic; 340,000 compounds, 1.3% hits; Potency, µM (series often up to 114 µM), inactives show at the top dose activity change, negative = inhibition, most hits filed as inhibitors; note: % is set by controls: 0 for no effect and ±100 for the full control effect
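Human Pol beta at 10 nM; strand-displacement substrate 50 nM final. Compound exposure 15 min at room temperature before start, reaction 10 min at room temperature.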
FEN1 inh-2: qHTS Assay for the Inhibitors of FEN1: Confirmatory Assay for Cherry-picked Compounds; shares compounds with FEN1 inh-1; FEN1 flap cleavage, TAMRA/BHQ2 fluorogenic DNA substrate; Potency, µM, actives largely listed as inhibitors; 880 compounds, 79% hits; note: nearly all actives have a fitted effect of over 60% in size
* marks the source's active call; other numbers are inactive results; ? = inconclusive; nt = no result given; ! = a repeat was not active; [ ] = remark or other dose. Calls come from the whole dose curve; as a rule, active = well fitted curve in the direction sought with a large enough effect; inconclusive = small, poorly fitted or top-dose-only effect, or another doubt; inactive = no such curve, though single readings can be large; an effect the other way counts as inactive or inconclusive. Potency is the fitted concentration of half-maximal effect.

SMILES	FEN1 inh-1	Pol kappa inh	WRN helicase inh	POLH inh	Pol iota inh	POLB inh	FEN1 inh-2
CCN(CC)CCCNC(=O)c1cc2c(Cl)nc3ccccc3c2s1	44.7µM*	12.4%	41.5%	-4.8%	-9.4%	-21.9%	67.5*
CCCOc1ccc(C(=O)Nc2ccc(S(=O)(=O)Nc3onc(C)c3C)cc2)cc1	-1.7%	-19.6%	-20.3%	-1.5%	?	-2.8%	nt
CCNC(=O)/C=C/c1cccc(Br)c1	nt	11.3%[19.4 µM]	nt	nt	nt	nt	nt
NCCCCNc1ncnc2ccc(-c3ccc4c(c3)OCO4)cc12	nt	nt	nt	nt	nt	nt	30.1*
CCN1/C(=C/c2ccc3cc(C)ccc3[n+]2CC)Sc2cc(C)ccc21	?	-18.1%	50.1µM*	?	?	?	7.57*
COc1ccc2c(C)cc(SCC(=O)Nc3cc(C(N)=O)cc(C(N)=O)c3)nc2c1	?	-14.6%	-6.3%[11.6 µM]	50.1µM*	35.5µM*	25.1µM*	?
Cc1cc2oc3cc(NCCC4CCCN4C)ccc3c(=O)c2cc1C (stereo unspecified)	35.5µM*	-3.9%	-28.7%	?	-19.3%	nt	33.8*
COc1ccc2c(c1)N(C)/C(=C/c1cccc[n+]1C)S2	20µM*	-20.6%	-0.9%[11.6 µM]	-15.2%	?	39.8µM*	?
CC1C(=O)C(=O)C=CN1C (stereo unspecified)	nt	-1.4%[19.4 µM]	nt	nt	nt	nt	nt
Cc1cccc(NC(=O)CNC(=O)CSc2ncccn2)c1C	4.1%	-8.9%	1.8%	-18.9%	17.8%	nt	nt
Cc1cccc(NC(=O)Cn2c(=O)nc(-c3ccccc3)c3ccccc32)c1C	17.6%	-11.9%[60.1 µM]	nt	1.8%	11.4%	-1.6%	nt
CCN(CC)CCNC(=O)c1cc2c(-c3cccc(OC)c3)nn(C)c2s1	?	14.3%	52.4%	-10.4%	?	70.8µM*	37.9*
Cc1ccc(C)c(NC(=O)CSc2ncnc3nc[nH]c23)c1	-17.0%	4.6%	-0.4%	-1.3%	?	7.8%	nt
CCC1CN(C(=O)N2CCC(C(=O)NCCN(CC)CC)CC2)c2cc(C)ccc2O1 (stereo unspecified)	-6.7%	0.5%	nt	-4.2%	4.7%	1.0%	nt
Cc1ccc(NC(=O)c2cccn2-c2nnc(N3CCCCC3)s2)cc1Cl	2.9%	-9.3%	nt	16.1%	?	1.3%	nt
Oc1ccc(NCc2ccccc2OCc2ccccc2F)cc1	?	-21.6%	?	50.1µM*!	10µM*	23.2%	?
Nc1nc(NCCc2ccccc2)c2[nH]cnc2n1	-3.3%	4.4%	nt	nt	?	nt	nt
CCC(=O)OC1(C)C(=O)C=C2C=C(C3CC3)OC=C2C1=O (stereo unspecified)	?	?	-24.7%[11.6 µM]	?	?	nt	84.9*
O=C(Nc1cnn(Cc2ccc(F)cc2)c1)c1cnccn1	-7.5%	-4.7%	1.6%	-16.4%	7.3%	1.1%	nt
CC(=O)c1cccc(NC(=O)c2ccc([N+](=O)[O-])o2)c1	-1.3%	-21.8%	-1.3%[11.6 µM]	-14.0%	79.4µM*	nt	42.6*
CN(C)c1ccc(/C=C/c2ccnc3ccc(O)cc23)cc1	?	-6.0%	nt	nt	?	nt	nt
Nc1c(Cl)cc(-c2[nH]c3cc(C(=O)NCCO)ccc3c(=O)c2O)cc1Cl	17.8µM*	-5.6%	-35.0%	?	?	-5.2%	30.1*
CC(C)(C)n1ncc2c(=O)n(Cc3ccc(Cl)cc3F)cnc21	-16.1%	-9.1%	nt	nt	-13.6%	nt	nt
O=c1oc2ccccc2nc1/C=C(\O)c1ccccc1	?	1.5%	-4.8%[11.6 µM]	10.0%	-18.0%	16.8%	nt
COc1cc(-c2nnc(COC(=O)c3ccc([N+](=O)[O-])o3)o2)cc(OC)c1OC	nt	nt	10.8%	79.4µM*	nt	nt	8.49*
SMILES	FEN1 inh-1	Pol kappa inh	WRN helicase inh	POLH inh	Pol iota inh	POLB inh	FEN1 inh-2
Cc1ccc(-c2c(C#N)c(N)n3c(nc4ccccc43)c2C#N)cc1	-12.9%	-10.5%	-25.9%	?	?	-9.8%	nt
CCc1cccc(C)c1NC(=O)CN1C(=O)C2(SCC(=O)N2c2cc(C)cc(C)c2)c2ccccc21 (stereo unspecified)	7.9%	-4.5%	nt	-19.9%	4.0%	-0.6%	nt
COC(=O)c1ccc(NC(=O)c2nc(S(=O)(=O)Cc3ccccc3F)ncc2Cl)cc1	-8.2%	3.2%	nt	nt	?	nt	nt
O=C(O)c1cccc(N/N=C/c2ccc(OC(F)(F)F)cc2)c1	15.5%	-1.4%	-5.8%	-7.4%	?	-16.5%	nt
Cc1cc(C)nc(/N=C(\N)Nc2ccc3c(c2)OCCO3)n1	79.4µM*	25.8%	17.3%[57.1 µM]	3.1%	13.4%	-0.2%	67.5*
Cc1cccc(CNC(=O)CCCN2C(=O)CCn3nc(-c4cn(C)c5ccccc45)cc32)c1	-3.4%	-3.7%[60.1 µM]	nt	7.8%	-2.3%	-5.9%	nt
Cc1ccc(CCNC(=O)c2cn(C)c3ccc(S(=O)(=O)N(C)C4CCCCC4)cc3c2=O)cc1	-3.0%	-6.2%	nt	-12.9%	19.4%	0.4%	nt
CSc1nc(Sc2ccccc2)c2ccccc2n1	-14.1%	-8.5%	-7.4%	-2.6%	-7.0%	0.3%	nt
CN(C)c1ccc(/C=N/NC(=O)C2COc3ccccc3O2)o1 (stereo unspecified)	-2.2%	-3.7%	-28.0%	-21.5%	6.4%	31.8%	nt
O=[N+]([O-])c1ccc(C=Nc2cccc3ccccc23)s1	?	-13.3%	-4.3%	?	?	?	6.01*
COc1cc([N+](=O)[O-])ccc1NC(=O)Nc1cnccn1	-18.6%	10.2%	-2.9%	79.4µM*	-3.9%	25.2%	?
COc1cc(NCc2ccccc2)c2ncn(C(C)C)c2c1	-17.7%	-3.5%	4.0%	-15.8%	60.5%	nt	nt
COC(=O)C(=O)/C=C(\O)c1c(C)cc(C)cc1C	?	-0.5%	-8.9%[57.1 µM]	-20.3%	33.9%	-1.3%	37.9*
CN(C)CCCN1C(=O)c2cccc3cccc(c23)C1=O	?	-21.2%	-2.8%[11.6 µM]	-5.2%	25.9%	?	67.5*
